Screening results as filed in PubChem BioAssay.
This is one part of a sample in which hits are shown more often than they occur.
Cruzain inh noDet: cruzain (T. cruzi) inhibition without detergent. purified cruzain, Z-FR-AMC fluorescence, no detergent. AID 1476. Potency, µM, inactives show max response, negative = inhibition, actives largely listed as inhibitors. hit rate 2.3% among 200,000. P25779;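 note: plate controls were enzyme without inhibitor for no effect and buffer without enzyme for full effect; nearly all actives have a fitted effect of over 40% in size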
Target sequence (P25779 123-467 limits assumed): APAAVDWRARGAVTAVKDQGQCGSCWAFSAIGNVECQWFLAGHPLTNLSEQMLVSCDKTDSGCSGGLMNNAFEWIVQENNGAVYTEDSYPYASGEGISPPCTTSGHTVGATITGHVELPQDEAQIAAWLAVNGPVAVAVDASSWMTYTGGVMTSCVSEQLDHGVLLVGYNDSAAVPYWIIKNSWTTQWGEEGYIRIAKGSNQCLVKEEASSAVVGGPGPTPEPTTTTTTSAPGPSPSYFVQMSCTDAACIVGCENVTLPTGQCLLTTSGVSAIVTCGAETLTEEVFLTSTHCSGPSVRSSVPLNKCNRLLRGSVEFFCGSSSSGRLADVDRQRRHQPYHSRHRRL
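Purified cruzain at 1.5 nM, pre-incubated 15 min with compound at room temperature in 100 mM sodium acetate pH 5.5, 5 mM DTT, 0.00005% Triton X-100. Reaction started with 2 uM Z-FR-AMC; AMC fluorescence increase over 60 s gives rate.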
Cruzain Triton: blocks cruzain activity in presence of Triton detergent | purified cruzain, Z-FR-AMC fluorescence, 0.01% Triton | P25779 | hit rate 0.43% among 200,000 | AID 1478 | Potency, µM, for inactives: max response, negative = inhibition, hits mostly inhibitors;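 note: plate controls were neutral wells for no effect and buffer without enzyme for full effect; nearly all actives have a fitted effect of over 40% in size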
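Compounds were screened in titration against cruzain (1.5 nM) with 0.01% Triton X-100 to counter colloidal aggregation. Activity was the AMC fluorescence increase over 60 s after adding 2 uM Z-FR-AMC at pH 5.5.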
NS1 function inh: influenza NS1 inhibition. Potency, µM (titrated, usually from 46.1 µM), for the others: at the top dose activity, positive = more growth. hit rate 0.4% among 270,000. AID 2326; calls by dose curve; note: actives are rising curves; nearly all actives have a fitted effect of over 50% in size
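In this qHTS, NS1 from influenza A is expressed in budding yeast, where it slows growth. Cells are switched from glucose to 2% galactose medium (pH 6.0, -URA), treated with compound, and growth recovery is read at OD600.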
The depositor's hits bear a star. Unless noted, calls come from the whole dose curve; as a rule, active = well fitted curve in the direction sought with a large enough effect; inconclusive = small, poorly fitted or top-dose-only effect, or another doubt; inactive = no such curve, though single readings can be large; an effect the other way counts as inactive or inconclusive. Potency is the fitted concentration of half-maximal effect.

What do the screens show for `COC(=O)c1ccc(CSc2nc3ccc(Cl)cc3[nH]2)o1`?
Cruzain inh noDet: -7.6%; Cruzain Triton: 5.3%; NS1 function inh: -4.1%

Results for O=C(CSc1oc(-c2ccc(F)cc2)nc1S(=O)(=O)c1ccc(Cl)cc1)c1ccccc1 ?
Cruzain inh noDet: 31.6µM*; Cruzain Triton: -4.5%

How did CC(C)NC(=O)Nc1n[nH]c(Nc2ccc(Cl)cc2)n1 do in these assays?
NS1 function inh: -0.7%

Results for COc1ccc2c(c1)c(=O)c(C(=O)c1ccccc1)cn2CC(=O)Nc1ccc2c(c1)OCO2 ?
Cruzain inh noDet: -24.8%; Cruzain Triton: -2.7%

Results for Cc1c(Cl)cccc1NC(=O)Cn1c(=O)n(Cc2ccco2)c(=O)c2sc3ccccc3c21 ?
Cruzain inh noDet: 28.5%; Cruzain Triton: 5.5%

How did CCOc1ccc2c(c1)-c1c(ssc1=S)C(C)(C)N2C(=O)CSC1=NCCS1 do in these assays?
Cruzain inh noDet: 15.8µM*; Cruzain Triton: -6.5%; NS1 function inh: inconclusive

What do the screens show for `COc1cccc(CNC(=O)CSc2nnc3c(n2)[nH]c2ccc(F)cc23)c1`?
NS1 function inh: 3.9%

What do the screens show for `Oc1oc(-c2ccco2)nc1C=Nc1ccccc1`?
Cruzain inh noDet: -9.2%; Cruzain Triton: -20.6%; NS1 function inh: -62.8%

What do the screens show for `COc1ccc(Cl)cc1NC(=O)CSc1cn(CC(=O)N2CCCC2)c2ccccc12`?
Cruzain inh noDet: inconclusive; Cruzain Triton: -3.6%

What do the screens show for `O=C(NC(=S)Nc1ccccc1N1CCOCC1)c1ccc(-c2cccc(Cl)c2)o1`?
Cruzain inh noDet: inconclusive; Cruzain Triton: -0.8%; NS1 function inh: 14.7%

What do the screens show for `CCSc1nnc2c(n1)OC=Nc1ccc(Br)cc1-2`?
Cruzain inh noDet: -15.7%; Cruzain Triton: -6.1%; NS1 function inh: -39.3%

Results for COCCNC(=O)c1ccc2c(=O)n(Cc3ccco3)c(SCC(=O)Nc3ccc(OC)cc3OC)nc2c1 ?
NS1 function inh: 0.5%

How did CCn1nnc(NC(=O)c2ccc(-c3ccc(Cl)cc3)o2)n1 do in these assays?
Cruzain inh noDet: -15.1%; Cruzain Triton: -8.9%; NS1 function inh: -0.3%

Results for Cc1onc(-c2ccccc2)c1C(=O)NC(C)c1ccc2c(c1)OCO2 (stereo not given) ?
NS1 function inh: 8.1%

How did CCCCC1(CCCC)NC(=S)N(Nc2ccc(C)cc2)C1=O do in these assays?
Cruzain inh noDet: 11.1%; Cruzain Triton: -3.3%; NS1 function inh: -9.1%

Results for Cc1ccccc1Nc1nc(-c2sc(NC(=O)c3cccc(Cl)c3)nc2C)cs1 ?
Cruzain inh noDet: 6.31µM*; Cruzain Triton: 1.6%; NS1 function inh: 21.0%

How did Cc1ccc(-n2c3nc(=O)[nH]c(=O)c-3cc3c(C)nn(-c4ccccc4)c32)cc1C do in these assays?
Cruzain inh noDet: 3.9%; Cruzain Triton: -0.1%

Results for COc1cccc(Cn2c(=O)c(-c3cccs3)nc3cnc(OC)nc32)c1 ?
Cruzain inh noDet: 11.7%; Cruzain Triton: 2.8%

What do the screens show for `Cc1ccc(CNC(=O)Cn2c(=O)n(-c3cccc(Cl)c3)c(=O)c3sc4ccccc4c32)cc1`?
Cruzain inh noDet: 12.6µM*; Cruzain Triton: -3.0%

How did Cn1c(=O)cnc2cnc(Nc3ccccc3)nc21 do in these assays?
Cruzain inh noDet: 25.1µM*; Cruzain Triton: -5.8%

How did O=C1c2ccccc2OC2(C=Cc3ccccc3O2)N1Cc1ccccc1 (stereo not given) do in these assays?
Cruzain inh noDet: 25.1µM*; Cruzain Triton: 3.0%; NS1 function inh: 1.6%

Results for CCc1cccc(C)c1NC(=O)CN1C(=O)c2ccccc2S1(=O)=O ?
Cruzain inh noDet: -3.5%; Cruzain Triton: 3.1%; NS1 function inh: 6.1%

Results for Cc1ccc(C(c2nnnn2C2CCCCC2)N2CCc3ccccc32)cc1 (stereo not given) ?
Cruzain inh noDet: 25.1µM*; Cruzain Triton: -1.3%; NS1 function inh: -2.6%

Results for Cc1ccc(NCC(=O)N/N=C/c2cc3ccccc3nc2Cl)cc1 ?
Cruzain inh noDet: 25.1µM*; Cruzain Triton: -14.9%; NS1 function inh: 15.9%

How did CCOc1ccc2nc(SCC(=O)N3c4ccccc4Sc4ccccc43)c(C#N)cc2c1 do in these assays?
Cruzain inh noDet: 3.98µM*; Cruzain Triton: -1.0%; NS1 function inh: 5.4%

Results for O=C(Nc1ccc(Cn2cccn2)cc1)c1ccc(COc2cccc(Br)c2)cc1 ?
Cruzain inh noDet: -13.2%; Cruzain Triton: -3.7%; NS1 function inh: -2.4%

Results for N#C/C(=C\C1=C(N2CCOCC2)C(=C/c2cccc([N+](=O)[O-])c2)/CC1)C(=O)Nc1ccccc1F ?
Cruzain inh noDet: 12.6µM*; Cruzain Triton: -5.7%; NS1 function inh: -7.4%

What do the screens show for `CCOc1ccc(Br)cc1S(=O)(=O)Nc1ccc(NC(=O)c2ccccc2F)cc1`?
Cruzain inh noDet: 25.1µM*; Cruzain Triton: -3.3%; NS1 function inh: 21.9%
